Data taken from the supplement of paper PMC12024424.
Structures can show the parent of a compound that is named as a salt.

The compounds below were run on Staphylococcus aureus Sa2 (MRSA, cystic fibrosis isolate) (assay: growth reduction vs untreated control (OD550); higher = stronger antibacterial activity). Settings: 0.1 mM; 24 h.
Experimental: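 Single-dose screen of the MedChem Express Drug Repurposing Library (0.1 mM, 1% DMSO) against planktonic MRSA S. aureus Sa2 (CF isolate) in TSB in 96-well plates, 37 °C aerobic, 24 h. Assays were run in triplicate and repeated twice.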

Q: How did the growth reduction turn out when `Fc1ccc(C(OCCN2CCN(CCCc3ccccc3)CC2)c2ccc(F)cc2)cc1` [Vanoxerine (dihydrochloride)] was run?
A: 100%

Q: Which growth reduction does the source give for `CC[C@H](C)C1O[C@]2(C=C[C@@H]1C)C[C@@H]1C[C@@H](C/C=C(\C)[C@@H](O[C@H]3C[C@H](OC)[C@@H](O[C@H]4C[C@H](OC)[C@H](NC)[C@H](C)O4)[C@H](C)O3)[C@@H](C)/C=C/C=C3\CO[C@@H]4[C@H](O)C(C)=C[C@@H](C(=O)O1)[C@]34O)O2` (stereo partly drawn) [Emamectin (Benzoate)] here?
A: 98%

Q: `C[S+]([O-])CCCCN=C=S` (stereo not drawn) [Sulforaphane] was tested. Which growth reduction did it give?
A: 97.9%

Q: Which growth reduction does the source give for `COc1cccc2c1cc([N+](=O)[O-])c1c(C(=O)O)cc3c(c12)OCO3` [Aristolochic acid A] here?
A: 95.3%

Q: Which growth reduction does the source give for `O=c1[nH]c2ccccc2n1C1CCN(CCCC(c2ccc(F)cc2)c2ccc(F)cc2)CC1` [Pimozide] here?
A: 100%

Q: With `CCNC1=Nc2ccc(Cl)cc2C(C)(c2ccccc2)O1` (stereo not drawn) [Etifoxine] as the compound, how does the growth reduction read?
A: 100%

Q: How did the growth reduction turn out when `Cc1cc2c(C(C)C)c(O)c(O)c(C=O)c2c(O)c1-c1c(C)cc2c(C(C)C)c(O)c(O)c(C=O)c2c1O` [(R)-(-)-Gossypol acetic acid] was run?
A: 96%

Q: Which growth reduction does the source give for `Cc1cc2c(C(C)C)c(O)c(O)c(C=O)c2c(O)c1-c1c(C)cc2c(C(C)C)c(O)c(O)c(C=O)c2c1O` [Gossypol (acetic acid)] here?
A: 99.3%

Q: With `Cc1cc2c(C(C)C)c(O)c(O)c(C=O)c2c(O)c1-c1c(C)cc2c(C(C)C)c(O)c(O)c(C=O)c2c1O` [Gossypol] as the compound, how does the growth reduction read?
A: 98.4%

Q: For `c1ccc2c(c1)Sc1ccccc1N2CC1CN2CCC1CC2` (stereo not drawn) [Mequitazine], which growth reduction is on record?
A: 99.3%

Q: For `O=C(CNC(=O)c1ccc(C2=NOC(c3cc(Cl)cc(C(F)(F)F)c3)(C(F)(F)F)C2)c2ccccc12)NCC(F)(F)F` (stereo not drawn) [Afoxolaner], which growth reduction is on record?
A: 100%

Q: Which growth reduction does the source give for `O=C(O)c1nn(Cc2ccc(Cl)cc2Cl)c2ccccc12` [Lonidamine] here?
A: 90.9%

Q: How did the growth reduction turn out when `O=c1c2ccccc2[se]n1-c1ccccc1` [Ebselen] was run?
A: 99.8%
